Data on 13 molecules can be found in PubChem BioAssay (NCI).

SMILES strings stand for the structures. This is part of a sample that, as a whole, favours compounds with a hit. Of some 83,000 tested, about 20% had one in any assay.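 Cell lines were cultured in 96-well plates, exposed to a single compound concentration, and assessed for percent growth 48 hours later.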 A number with no mark means an inactive call. Activity calls are given as the source filed them. Rule for the calls: active = growth percent below 10; inactive = the rest.

Common to all, as to experiment: NCI-60 one-dose screen, 48 h (100 = growth as untreated, 0 = no growth, -100 = all killed)
What all share (details): 10 µM unless noted

The test system of test [1] is HCT-15 colon.
In test [2] the test system is HT29 colon.
Test [3] has as its system SNB-19 CNS.
Test [4] relates to U251 CNS.
The subject of test [5] is PC-3 prostate.
Test [6] relates to SK-MEL-5 melanoma.
Test [7] has as its system UACC-62 melanoma.
The test system of test [8] is LOX IMVI melanoma.
The subject of test [9] is SK-MEL-28 melanoma.
In test [10] the test system is SK-MEL-2 melanoma.
Test [11] relates to EKVX NSCLC.
The test system of test [12] is SN12C renal.
Test [13] has as its system UO-31 renal.
The test system of test [14] is TK-10 renal.
Test [15] concerns ACHN renal.
The test system of test [16] is CAKI-1 renal.
For test [17], the system named is A498 renal.
Test [18] relates to CCRF-CEM leukemia.
Test [19] relates to MOLT-4 leukemia.

As to `CCO/C=N/C1=C(C#N)C(c2ccc(Cl)cc2)c2c(c3ccc(C)cc3[nH]c2=O)O1` (stereo not given), the growth was 91.1% in [1]; 80.5% in test [2]; 84.7% in test [3]; 90.3% in test [4]; 83.5% in [5]; 87.1% in [6]. In addition, the growth in [7] is 67.6%; in test [8], 86.8%; in test [9] it was 101%; in [10] it was 101%; in test [11], 69.5%; in test [12], 85.5%. Besides, the growth in [13] is 49.6%; in [14], 116%; in test [15], 78.5%; in test [16], 49.7%; in [17], 66.1%; in test [18] it was 87.3%. The growth in test [19] was 95.6%.

For `CCc1ccc(-c2ccc(=O)n(-c3ccc(S(N)(=O)=O)cc3)n2)cc1`, the growth in test [1] is 29.7%; in test [2] it was 11.8%; in [3] it was 57.6%; in test [4], 35%; in test [5], 35%; in [6], 12.9%. The growth in test [7] is 38.5%; in test [8], 55.1%; in test [9], 49.4%; in test [10] it was 1.5% (active); in test [11], 69.1%; in test [12], 58.4%. The growth is 38.4% in test [13]; 76.8% in [14]; 60.3% in test [15]; 36.7% in test [16]; 40.3% in test [17]; 16% in test [19].

As for `Nc1cccc(-c2nc3sccn3c2-c2ccnc(NCCNS(=O)(=O)c3ccc(C(F)(F)F)cc3)n2)c1`, the growth is 47.3% in test [1]; 45.7% in test [2]; 75.4% in test [3]; 52.4% in [4]; 51.6% in test [5]; 32.9% in [6]. In addition, the growth in test [7] is 61.6%; in [8], 38.8%; in test [9], 82.2%; in test [10], 80.5%; in test [11], 67.2%; in test [12], 63%. Moreover, the growth in test [13] is 15.8%; in test [14], 86.1%; in test [15], 33.9%; in [16], 39.1%; in test [17], 34.1%; in [18] it was 41.8%. Besides, in [19], the growth is 45.6%.

Regarding `CCCCCCCCCCCCNC(=O)[C@H]1CSC(c2cc(Br)cs2)N1` (stereo not given in full), the growth is 3.37% (active) in test [1]; 0.836% (active) in test [2]; 74.5% in [3]; -52.6% (active) in [4]; -35% (active) in [5]; 53.4% in test [6]. Moreover, the growth in test [7] is -84.5% (active); in test [8], -86.4% (active); in test [9], -82% (active); in test [10], -58.7% (active); in test [11], -64% (active); in test [12] it was -53.5% (active). Also, the growth in test [13] was -76% (active); in test [14] it was -80.1% (active); in test [15], 14.3%; in [16], 77.9%; in test [17], 76.8%; in [18], -42.1% (active). Moreover, the growth in test [19] is -59.8% (active).

In the case of `COc1ccc(S(=O)(=O)NCCCNc2nccc(-c3c(-c4cccc([N+](=O)[O-])c4)nc4sccn34)n2)cc1`, the growth is 30.9% in [1]; 31.1% in test [2]; 74.6% in test [3]; 71.8% in test [4]; 23.9% in test [5]; -20.5% (active) in test [6]. Further, the growth in test [7] is 10.1%; in test [8], 30.1%; in [9] it was 61.4%; in test [10] it was 41.4%; in test [11] it was 57.2%; in test [12], 42.8%. In addition, the growth in [13] is 19.7%; in test [14], 89.1%; in test [15], 33.8%; in test [16], 34.9%; in test [17], 46.2%; in [18], 18.7%. Besides, the growth in test [19] was 22.5%.

With `Cn1cnc2c(N3CCN(C(=O)OCc4ccc5c(Cl)cc(Cl)c(O)c5n4)CC3)nc(Cl)nc21`, the growth in test [1] was 30.5%; in test [2] it was 113%; in [3], 60.3%; in [4], 38.6%; in test [5], 54.8%; in [6], 41.6%. The growth in [7] is 53.7%; in test [8] it was 44.5%; in [9] it was 68.5%; in [10], 81%; in test [11], 66.9%; in test [12], 63%. The growth in test [13] was 48.2%; in test [14], 96%; in test [15], 48.4%; in [16], 63.8%; in [17], 62.7%; in test [18] it was 37.6%. The growth in [19] was 59.5%.

`CC(C)CSc1nc(NN)c(C#N)c(-c2ccc(F)cc2)n1`: the growth is 46.9% in test [1]; 103% in test [2]; 60.8% in test [3]; 60.2% in [4]; 56.7% in test [5]; 50.3% in test [6]. Also, the growth in test [7] was 56%; in test [8] it was 54.4%; in test [9] it was 85%; in [10], 67.9%; in test [11], 89.4%; in [12], 79.9%. Besides, the growth in test [13] is 55.8%; in [14], 92.1%; in test [15], 60.6%; in test [16] it was 67.9%; in [17], 68.2%; in test [18] it was 61.6%. In test [19], the growth was 80.3%.

Turning to `CN1CCN(Cc2ccc(NC(=O)c3cncc(C#Cc4cnc(N)c5cnccc45)c3)cc2C(F)(F)F)CC1`, the growth is 7.9% (active) in test [1]; -14.7% (active) in [2]; 32% in test [3]; 28.9% in test [4]; 26.8% in test [5]; -45.3% (active) in [6]. For the same molecule, the growth in test [7] was -74.8% (active); in test [8] it was -93.4% (active); in test [9] it was -84.5% (active); in [10], -65.4% (active); in [11], 2.4% (active); in [12], 5.24% (active). For the same molecule, the growth is -21.1% (active) in [13]; 12.8% in test [14]; -9.19% (active) in test [15]; -18.9% (active) in [16]; -54.8% (active) in test [17]; 13% in test [18]. In [19], the growth is 16.8%.

Take `NC(=S)N/N=C(/CCN1CCCC1)CC(C1=C(O)C2=CCCCC2OC1=O)c1ccccc1` (stereo not given): the growth in test [1] is 75.6%; in test [2], 36.2%; in test [3] it was 109%; in test [4], 88%; in [5] it was 85.6%; in test [6], 98.3%. Besides, the growth in [7] was 97.4%; in test [8] it was 56%; in test [9] it was 99.6%; in test [10] it was 93.2%; in test [11] it was 63.3%; in [12], 85.3%. For the same molecule, the growth was 64.5% in [13]; 120% in test [14]; 89.4% in test [15]; 98.6% in test [16]; 109% in test [17]; 48.9% in test [18]. Also, in test [19], the growth is 64.8%.

On to `Cc1ccc(S(=O)(=O)NC(=O)n2cc(-c3ccncc3)c(-c3ccc(Cl)c(O)c3)n2)cc1`, for which the growth in test [1] was 107%; in test [2] it was 101%; in [3], 117%; in [4], 111%; in [5] it was 95.3%; in test [6] it was 100%. In addition, the growth is 85.2% in [7]; 93.4% in test [8]; 130% in test [9]; 90.9% in test [10]; 110% in [11]; 99.9% in test [12]. For the same molecule, the growth in [13] is 107%; in test [14] it was 95.5%; in test [15] it was 94.5%; in test [16] it was 95.5%; in test [17], 105%; in test [18], 93.9%. The growth in test [19] is 85.2%.

On to `Cc1ccc(S(=O)(=O)NCCNc2nccc(-c3c(-c4cccc(N)c4)nc4sccn34)n2)cc1`, for which the growth was 92.1% in test [1]; 91.7% in [2]; 104% in test [3]; 101% in test [4]; 84.5% in [5]; 84.6% in [6]. Further, the growth was 79.4% in test [7]; 95% in [8]; 107% in [9]; 109% in test [10]; 83.5% in test [11]; 81% in test [12]. For the same molecule, the growth in test [13] was 70.9%; in test [14], 116%; in test [15], 86.4%; in test [16], 81.8%; in test [17] it was 92.4%; in test [18], 95.8%. Further, the growth in [19] is 88%.

For `CCOC(=O)CN1/C(=N/c2sc3c(c2C(=O)OCC)CCN(C(=O)OCC)C3)SC(=O)/C1=C\C(=O)OC`, the growth in test [1] is 58.6%; in test [2] it was 61.2%; in test [3], 91.5%; in test [4], 85.3%; in test [5], 71.6%; in test [6], 99.7%. Also, the growth in [7] was 92.8%; in test [8] it was 81.3%; in test [9], 109%; in [10], 97.9%; in test [11], 93.1%; in test [12] it was 85.7%. In addition, the growth in [13] was 73.6%; in [14], 99%; in test [15], 95%; in test [16], 86.6%; in test [17], 93.3%; in test [19], 53.8%.

For `COc1ccc(-c2nc(/C=N/Nc3cc(C)nc4ccc(Br)cc34)c(C)o2)cc1`, the growth was -87.4% (active) in test [1]; -76.2% (active) in test [2]; -84.4% (active) in test [3]; -85.8% (active) in test [4]; -78.1% (active) in [5]; 47.4% in test [6]. The growth in [7] was -77.5% (active); in test [8] it was -86.7% (active); in test [9], -74.6% (active); in test [10] it was 104%; in [11], -8.99% (active); in [12] it was -89.2% (active). Further, the growth in test [13] is -99.1% (active); in test [14] it was -51.8% (active); in test [15], -100% (active); in test [16], -91.2% (active); in [17], 58.5%; in test [18], -50.4% (active). Besides, the growth in [19] is -53.3% (active).
